# Laboratory results published in PubChem BioAssay (NCI).
# Compounds without any hit were thinned out: in the full panel of roughly 79,000, 15% have a hit. A number with no mark means an inactive call. Active and inactive are the calls of the source. Cut-off read from the data, not from the text of the source: active = growth inhibition above about 70%; inactive = the rest.
# Experiment: NCI Yeast Anticancer Drug Screen. Data for the rad50 strain (AID 155);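 note: 0% = growth of vehicle-only cultures of the same strain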
# Settings: S. cerevisiae rad50 strain growth inhibition; at 5.0 µM (retest, dose inferred, filed as 0.5); active compounds read high
# Outline: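 Growth of the mutant yeast was measured after compound exposure and referenced to vehicle-treated cultures.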
row,SMILES,growth inhibition
1,COc1ccc(Cc2nc3ccccc3s2)cc1OC,42%
2,CN(NC(=O)c1cccs1)C1=NCCCN1,43%
3,Cc1cccc2c1C(=O)N(CC[P+](c1ccccc1)(c1ccccc1)c1ccccc1)C2=O,77% (active)
4,CCc1cc2c(cc1O)CC[C@@H]1[C@@H]2CC[C@]2(C)[C@@H](O)CC[C@@H]12,31%
5,C[n+]1c2ccc(Cl)cc2nc2cc(-c3ccccc3)ccc21,15%
6,CCCCCN=Cc1c(O)c(O)c(C(C)C)c2cc(C)c(-c3c(C)cc4c(C(C)C)c(O)c(O)c(C=NCCCCC)c4c3O)c(O)c12,2%
7,CCOC1(c2ccccc2)c2ccccc2S(=O)(=O)N1C (stereo not given),-3%
8,CCN(CC)CCNc1ccc(C)c2sc3ccc(OC)cc3c(=O)c12,32%
9,Cc1nc2c(cnn2-c2ccccc2)c(=O)o1,-143%
10,O=S(=O)(c1ccc(NC(=S)NCc2ccncc2)cc1)N1CCCCC1,-30%
11,Nc1nn2c(C(Br)Br)cc(C(Br)Br)nc2c1[N+](=O)[O-],100% (active)
12,O=C1C=CC(=O)N1c1ccccc1 (tested in a mixture with another compound),0%
13,O=C(O)CCSc1ncnc2nc[nH]c12,3%
14,COc1cccc(=O)cc1,5%
15,CCN(CC)CCCC(=O)Nc1cc(OC)cc2cccnc12,2%
16,COc1ccc(C2SCC(=O)N2c2ccc(-c3ccc(-n4c(-c5ccccc5)nc5ccccc5c4=O)cc3)cc2)cc1 (stereo not given),0%
17,CC(=O)OC(C#N)CC(C)(C)/[N+]([O-])=[N+](\[O-])C(C)(C)CC(C#N)OC(C)=O (stereo not given),6%
18,ICCCCCCCCCC[n+]1ccc2ccccc2c1,32%
19,CCCCCc1[nH]nc(C(=O)OC)c1N=NN1CCOCC1,43%
20,Clc1ccc(C(c2ccc(Cl)cc2)c2cncnc2)cc1,18%

row,SMILES,growth inhibition
1,CC1=C(C(=O)Nc2cccc(Cl)c2)C(c2ccc([N+](=O)[O-])cc2)C(C(=O)Nc2cccc(Cl)c2)=C(C)N1,44%
2,NC1=NC(c2ccccc2)CC(c2cc(Cl)cc(Br)c2O)=N1 (stereo not given),0%
3,CC(NNC(=S)NCc1ccccc1)c1cc2ccccc2cn1 (stereo not given),12%
4,C=CCOC(=O)CC(O)C(=O)OCC=C (stereo not given),-5%
5,OC(C(=Nc1ccccc1)c1ccccc1)c1ccccc1 (stereo not given),50%
6,C=CC1(NC(=O)c2ccccc2)CCC(C(C)(C)C)CC1 (stereo not given),-10%
7,O=C(Nc1ccccc1-c1nn(CN2CCNCC2)c(=S)n(CN2CCNCC2)c1=O)C(F)(F)F,0%
8,CCN(CC)CCOc1c(I)cc(I)cc1I,2%
9,CCN(CC)CC(O)c1ccnc2c(O)cccc12 (stereo not given),3%
10,O=[N+]([O-])c1ccc(-c2nc(/C=N/N3CCCCC3)cs2)o1,12%
11,O=C(CCn1[nH]c(=O)c(Cl)c(Cl)c1=O)NNc1ccc([N+](=O)[O-])cc1[N+](=O)[O-],4%
12,COc1ccc(-c2c(CO)cc(OC)c(OC)c2OC)c(CO)c1,-1%
13,C(=C\c1cnnc2ccccc12)/c1ccco1,2%
14,CCCCCCCCNc1ccc(Cl)cc1,46%
15,Cc1ccc2ccc(C(Nc3ccccc3)c3ccncc3)c(O)c2n1 (stereo not given),-6%
16,c1ccc(C2=NOC3(c4ccccc4)SC4CCCCC4CN23)cc1 (stereo not given),6%
17,COc1ccc(C(=O)Nc2ccccc2[N+](=O)[O-])cc1,-6%
18,CC(=O)CC(C)=NCCN=C(C)CC(C)=O.[Pd],-6%
19,Cc1cc2oc3c(ccc(=O)n3C)c(=O)c2c(C)c1Cl,9%
20,CCCOc1ccc(/C=N/NC(N)=S)cc1,16%
